Source: PubChem (National Center for Advancing Translational Sciences (NCATS))
The list is not random: actives were taken first. Their share in the collection is about 21%.
NS1 inh – qHTS Assay for Inhibitors of Influenza NS1 Protein Function. Potency, µM (series often up to 46.1 µM). hit rate 0.4% among 270,000. AID 2326, 2010; calls by dose curve; further: actives are rising curves; nearly all actives have a fitted effect of over 50% in size
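S. cerevisiae expressing influenza A NS1, grown in glucose, washed, then diluted 1:100 into pH 6.0 -URA galactose medium with 23 nl compound. Growth recovery read as OD600; NS1-free strain serves as control.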
Pf growth 48h – Primary qHTS for delayed death inhibitors of the malarial parasite plastid, 48 hour incubation; P. falciparum luciferase growth in erythrocytes, 48 h; Potency, µM (series often up to 28.7 µM), actives largely listed as inhibitors; hit rate 5.9% among 310,000; AID 504832, 2011
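Here the parasites carry a stable luciferase gene and grow inside erythrocytes in Albumax-based RPMI medium with compound for one erythrocytic cycle. Activity is scored as loss of luminescent signal.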
CHX counter – Cycloheximide Counterscreen for Small Molecule Inhibitors of Shiga Toxin; hit rate 12% among 300,000; cell reporter, cycloheximide protein synthesis inhibition counterscreen; max response, %; AID 2314, 2010; in the data active means max response mostly above about 13%, no sharp cut-off; inactive means mostly below about 14%; further: read at 38.3 µM for the half of the compounds with a filed dose
Shiga inhibitor – A qHTS for Small Molecule Inhibitors of Shiga Toxin; AID 2315, 2010; hit rate 9.2% among 290,000; Vero cells, Shiga toxin protein synthesis inhibition reporter; inhibition, % at 38.7 µM; in the data active means inhibition mostly above about 28%, no sharp cut-off; inactive means mostly below about 43%
Pf growth 96h – Primary qHTS for delayed death inhibitors of the malarial parasite plastid, 96 hour incubation; P. falciparum luciferase reporter growth, 96 h; hit rate 6.9% among 320,000; Potency, µM (highest dose often 28.7 µM), hits mostly inhibitors
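P. falciparum expressing integrated firefly luciferase grown in erythrocytes (2% hematocrit, 0.05% parasitemia final) with compounds for 96 hours at 37 C, 5% CO2. Growth inhibition read as loss of luminescence after adding luciferase detection reagent.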
SARS PLpro yeast – qHTS of Yeast-based Assay for SARS-CoV PLP; AID 485353, 2010; Potency, µM (doses to about 32.9 µM), actives largely listed as activators; S. cerevisiae expressing SARS-CoV PLpro, growth rescue; hit rate 0.19% among 330,000; calls by dose curve; further: nearly all actives have a fitted effect of over 55% in size
Numbers stand for hits; 0 = inactive; ? = inconclusive; - = no result shown; [ ] = remark or other dose. Unless noted, the call rests on the fitted dose curve; in most records, active means well fitted inhibition curve with a large enough effect; inconclusive means small, poorly fitted or top-dose-only effect, or another doubt; inactive means no such curve, though single readings can be large or run the other way.

SMILES	NS1 inh	Pf growth 48h	CHX counter	Shiga inhibitor	Pf growth 96h	SARS PLpro yeast
COC(=O)c1sc(S(=O)(=O)Nc2ccc(Br)cc2)c(C(=O)OC)c1C	0	0	0	0	0	0
O=C(N/N=C/c1coc2ccccc2c1=O)c1cccc([N+](=O)[O-])c1	0	0	0	0	5.86µM	0
Clc1ccc(-c2cn(-c3ccc(Cl)cc3)c3[n+]2CCCCC3)cc1	0	?	0	0	?	0
COc1cc(C=C2C(=O)NC(=O)NC2=O)ccc1O	0	0	0	0	0	0
CC(NC(=S)Nc1ccc(Cl)cc1Cl)C(c1cccs1)N1CCCC1 (centres undefined)	0	?	0	0	12µM	0
N#CCSc1nnc(-c2ccc3c(c2)OCO3)o1	0	0	14	24	0	0
O=C(Nc1ccc(Cl)cn1)c1cccc(OCc2ccccc2)c1	0	0	22	48	0	0
CS(=O)(=O)c1cccc(NC(=O)CSc2nnc3n2CCCCC3)c1	-	0	-	-	?	0
CCOC(=O)/C(=N/Nc1ccc(OC)cc1)Sc1nnc(CCc2ccccc2)n1-c1ccccc1	0	0	30.9	0	0	0
COc1ccc(C(=O)NCc2csc(-c3cccs3)n2)cc1	0	0	0	0	0	0
Cc1ccc(S(=O)(=O)N2CCN(C(=O)/C=C/c3ccccc3)CC2)cc1C	-	4.1µM	-	-	13µM	0
CCC[C@@H](CN[C@@H](CNC)[C@H](C)CC)NCC1CCC(C(C)(C)C)CC1 (some centres undefined)	0	?	0	0	3.3µM	0
COc1ccc(C2=C(c3ccc([N+](=O)[O-])cc3)C(=O)OC2)cc1	0	0	0	0	?	0
O=C(NCCc1cn2ccccc2n1)c1cc(COc2c(F)cccc2F)on1	0	0	17.1	0	0	0
Oc1ccc(C[C@@H]2CNCCN2CC2(c3ccccc3)CC2)cc1	-	?	-	-	?	0
O=C(COC(=O)c1cccs1)NCc1ccc2c(c1)OCO2	0	0	40	69	0	0
CSc1ccc(-c2cccc([N+](=O)[O-])c2)nn1	-	0	27.4	79.4	0	0
CN1CCc2c(sc3nc(SCC(=O)N4CCCCC4)n(-c4ccccc4)c(=O)c23)C1	0	12µM	0	0	3.3µM	0
Oc1cc(Nc2ccccc2)cc2cccnc12	-	2.08µM	-	-	2.62µM	0
O=C(COC(=O)COc1ccccc1)NCCC1=CCCCC1	-	0	-	-	0	0
Cc1cccc(C)c1NC(=S)NN(Cc1ccccc1)c1ccccc1	0	-	0	0	4.7µM	0
O=[N+]([O-])c1ccc(-c2cc(-c3ccc(Cl)cc3)n[nH]2)cc1	0	0	0	39.5	0	0
Cc1ccc(C(=O)c2sc3nsc(C)c3c2N)cc1	0	-	86.3	154.9	0	0
NS(=O)(=O)c1cc(-c2nn[nH]n2)c(NCc2cccs2)cc1Cl	-	0	-	-	12µM	-
Cc1ccc(NC(=O)CSc2nnc(Cc3csc(C)n3)o2)cc1	-	0	-	-	?	0
SMILES	NS1 inh	Pf growth 48h	CHX counter	Shiga inhibitor	Pf growth 96h	SARS PLpro yeast
CC(=O)Nc1cccc(C(=O)Nc2cccnc2)c1	-	0	0	0	0	0
C=CCNC(=S)/N=c1\sccn1C	0	0	15	0	0	0
CC1=NN(c2nc(-c3ccc(C)cc3)cs2)C(=O)C1N=Nc1cccc(C)c1 (centres undefined)	0	0	20	0	?	0
Cn1c(=O)c2c(nc(CN3CCN(c4ccccc4)CC3)n2Cc2c(F)cccc2Cl)n(C)c1=O	0	?	0	0	5.22µM	0
Cc1ccc(C(=O)NCc2ccc(Cl)cc2)cc1S(=O)(=O)N1CCCCC1	-	?	-	-	?	0
O=C(CNC(=O)Cc1ccccc1)NCC(=O)N1CCCCC1	0	0	0	0	0	0
CN1CCC(N(C)C(=O)c2cccc(S(=O)(=O)N3CCc4ccccc43)c2)CC1	-	-	-	-	-	0
